Here are results for 9 compounds from PubChem BioAssay.

The test system of assay [1] is TRPC4 beta (transient receptor potential cation channel C4), mouse. The assay can be described thus: TRPC4 cation channel opening, retest – cell-based, Fluo4 calcium, HEK293 TRPC4beta/mu-opioid, duplicates, 10 µM, confirmation (AID 2426;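 active = fluorescence ratio normalized to control raised more than 50% in primary screen plus both repeat runs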). As to conditions: Fluo4 calcium fluorescence, at 10 µM; hits give high values.
In assay [2] the test system is transient receptor potential cation channel C4 beta (TRPC4), mouse. Briefly: TRPC4 cation channel opening, second retest – cell-based, second round, Fluo4, HEK293 TRPC4beta/mu-opioid, 1 µM, confirmation (AID 2461;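 active = primary screen active and over 50% activation in each of two duplicate runs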). As to conditions: Fluo4 calcium fluorescence, at 1 µM; hits give high values.
In assay [3] the test system is TRPC4 (transient receptor potential cation channel C4 beta), mouse. Briefly: potentiation of DAMGO EC20 TRPC4 response – cell-based, second round, Fluo-4, HEK293 TRPC4beta/mu-opioid, 1 µM, confirmation (AID 2554;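 active = primary screen hit whose fluorescence ratio, in both repeats, exceeds the weak agonist control mean by 3 SD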). As to conditions: DAMGO EC20, Fluo-4 calcium flux, at 1 µM; hits give high values.
Assay [4] concerns TRPC4 beta (transient receptor potential cation channel C4), mouse. Briefly: potentiation of DAMGO EC20 TRPC4 response – cell-based, Fluo-4, HEK293 TRPC4beta/mu-opioid, confirmation (AID 2555). As to conditions: DAMGO EC20, Fluo-4 calcium flux, at 10 µM; hits give high values.
Assay [5] concerns the target Short transient receptor potential channel 4 (Mus musculus) (UniProt Q9QUQ5). The assay can be described thus: blockers of DAMGO-evoked TRPC4 calcium flux – cell-based, Fluo4, HEK293 TRPC4beta/mu-opioid, confirmation (AID 2636;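 active = calcium signal cut by more than 3 SD below the full-agonist control yet still positive, in both repeats and the earlier primary screen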). As to conditions: at 10 µM; hits give high values. On the technique in general: A change in cytosolic calcium serves as a functional read-out for many receptors and channels.

For assay [6] the target is unchanged. Briefly: blockers of DAMGO-evoked TRPC4 calcium flux – cell-based, second round, Fluo4, HEK293 TRPC4beta/mu-opioid, 1 µM, confirmation (AID 2637;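 active = calcium signal ratio cut to more than 3 SD under the fully stimulated control mean yet still positive, in both repeats and the primary screen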). As to conditions: at 1 µM; hits give high values.
The target is the same in assay [7]. The assay can be described thus: calcium entry via TRPC4 opening agents – cell-based, HEK293 TRPC4/mu-opioid, Fluo-4 calcium, dose response (AID 434937;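 active = primary screen activator hit with a dose response curve and TRPC4 channel activation at any tested dose; inactive = no activation, no dose response, or not a primary hit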).
Assay [8] has the same target. The assay can be described thus: potentiation of DAMGO-evoked TRPC4 calcium signal – cell-based, HEK293 TRPC4/mu-opioid, Fluo-4 calcium, EC20 DAMGO, dose response (AID 434941;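 active = earlier screen potentiator hit that boosts the TRPC4 ion channel at some dose, with a dose response; inactive = no potentiation, no dose response, or not a prior hit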;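 also: calcium entry triggered by an EC20 dose of DAMGO at the co-expressed mu-opioid receptor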).
The target is the same in assay [9]. The assay can be described thus: block of DAMGO-driven TRPC4 calcium entry – cell-based, HEK293 TRPC4/mu-opioid, Fluo-4 calcium, dose response (AID 434942;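 active = primary screen inhibitor hit that blocks the TRPC4 channel at some tested dose, yielding a dose curve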).
Assay [10] has as its target Short transient receptor potential channel 6 (Mus musculus) (UniProt Q61143). The assay can be described thus: TRPC6 blockade by TRPC4 inhibitor hits – cell-based, HEK293, membrane potential dye, duplicate, selectivity assay for TRPC4 inhibitor project, confirmation (AID 434948;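 active = active in primary screen and both duplicates, each dropping signal beyond three positive-control SD with fluorescence still positive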). As to conditions: HEK293 TRPC6, membrane potential dye fluorescence, at 10 µM, stimulated with maximal-effect acetylcholine; hits give high values.

Assay [11] has the same target. The assay can be described thus: TRPC6 opening by TRPC4 activator hits – cell-based, HEK293, membrane potential dye, duplicate, selectivity assay for TRPC4 activator project, confirmation (AID 434950;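 active = membrane potential signal rise above negative control mean plus 3 SD in both duplicates, also active in the earlier TRPC4 screen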). As to conditions: HEK293 TRPC6, membrane potential fluorescence, at 10 µM; activation: hits give high values; outcome: activation.
The target is the same in assay [12]. Briefly: positive modulators of mouse TRPC6 channel – HEK293 cells, membrane potential dye, duplicate, selectivity assay for TRPC4 potentiator project, confirmation (AID 434952;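 active = compound raising the membrane signal above positive-control mean plus 3 SD in both repeats, and a primary screen hit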). As to conditions: HEK293 TRPC6, membrane potential dye fluorescence, at 10 µM, maximal acetylcholine added after compound; hits give high values.
The target in assay [13] is Short transient receptor potential channel 4 (Mus musculus) (UniProt Q9QUQ5). Briefly: calcium flux activators in TRPC4/5HT1a cells, counter-screen for TRPC4 activator project, cell-based, second counter screen, HEK293 TRPC4/5HT1a, Fluo-4 (AID 434977;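 active = calcium signal rise above buffer-control mean plus 5 SD in both duplicates, and also a hit in the primary screen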). As to conditions: Fluo-4 calcium flux, at 10 µM; hits give high values.
Assay [14] in a line: serotonin-gated TRPC4 signal block – cell-based, second counter screen, HEK293 TRPC4/5HT1a, Fluo-4, counter-screen for TRPC4 inhibitor project, confirmation (AID 434978;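 active = primary screen active whose calcium signal fell more than 3 SD beyond the full-serotonin control mean in both duplicate plates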;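 as to outcome: serotonin given first at submaximal then at maximal dose after compound preincubation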). As to conditions: Fluo-4 calcium flux, at 10 µM, serotonin added to trigger calcium flux; hits give high values. (In general: The purpose of a counterscreen is to sort out artefacts and off-target activity.)
The test system of assay [15] is TRPC4 (mouse), co-expressed with 5HT1a in HEK293. Briefly: enhancement of serotonin-evoked TRPC4 response – cell-based, second counter screen, HEK293 TRPC4/5HT1a, Fluo-4, counter-screen for TRPC4 potentiator project, confirmation (AID 434979;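 active = signal rise over 3 SD above mean of control wells given weak agonist, in both repeats and first screen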). As to conditions: Fluo-4 calcium flux, at 10 µM, serotonin added at its EC20 dose; hits give high values.
A short description of assay [16]: nonspecific calcium rise without TRPC4 – cell-based, HEK293 mu-opioid receptor line, counter-screen for TRPC4 activator project, confirmation (AID 449723;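 active = hit in primary screen, with calcium signal over 5 SD above buffer well mean in both duplicates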;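 also: counter screen cells carry the mu-opioid receptor alone and lack TRPC4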). As to conditions: HEK293 mu-opioid cells, Fluo-4 calcium fluorescence, at 10 µM; hits give high values.
The nature of assay [17]: nonspecific potentiation of DAMGO calcium response – cell-based, HEK293 mu-opioid receptor line, counter-screen for TRPC4 allosteric potentiator project, confirmation (AID 449724;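 active = calcium signal rise more than 3 SD above the low-dose agonist control mean, in both duplicate plates and the primary screen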;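 also: HEK293 cells carrying mu-opioid receptor only with no TRPC4 channel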). As to conditions: HEK293 mu-opioid receptor cells, Fluo-4 calcium flux, at 10 µM, compound added before EC20 DAMGO stimulus; hits give high values.

For part of these data: Measured potencies and affinities stand elsewhere. Calls of active or inactive are those of the source.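 The calls were made as follows, unless noted: active = primary screen hit whose calcium fluorescence ratio, in both repeats, exceeds the weak agonist control mean by 3 SD; inactive = the rest.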

Chain of Short transient receptor potential channel 6 (Mus musculus) (Q61143 whole entry, looked up): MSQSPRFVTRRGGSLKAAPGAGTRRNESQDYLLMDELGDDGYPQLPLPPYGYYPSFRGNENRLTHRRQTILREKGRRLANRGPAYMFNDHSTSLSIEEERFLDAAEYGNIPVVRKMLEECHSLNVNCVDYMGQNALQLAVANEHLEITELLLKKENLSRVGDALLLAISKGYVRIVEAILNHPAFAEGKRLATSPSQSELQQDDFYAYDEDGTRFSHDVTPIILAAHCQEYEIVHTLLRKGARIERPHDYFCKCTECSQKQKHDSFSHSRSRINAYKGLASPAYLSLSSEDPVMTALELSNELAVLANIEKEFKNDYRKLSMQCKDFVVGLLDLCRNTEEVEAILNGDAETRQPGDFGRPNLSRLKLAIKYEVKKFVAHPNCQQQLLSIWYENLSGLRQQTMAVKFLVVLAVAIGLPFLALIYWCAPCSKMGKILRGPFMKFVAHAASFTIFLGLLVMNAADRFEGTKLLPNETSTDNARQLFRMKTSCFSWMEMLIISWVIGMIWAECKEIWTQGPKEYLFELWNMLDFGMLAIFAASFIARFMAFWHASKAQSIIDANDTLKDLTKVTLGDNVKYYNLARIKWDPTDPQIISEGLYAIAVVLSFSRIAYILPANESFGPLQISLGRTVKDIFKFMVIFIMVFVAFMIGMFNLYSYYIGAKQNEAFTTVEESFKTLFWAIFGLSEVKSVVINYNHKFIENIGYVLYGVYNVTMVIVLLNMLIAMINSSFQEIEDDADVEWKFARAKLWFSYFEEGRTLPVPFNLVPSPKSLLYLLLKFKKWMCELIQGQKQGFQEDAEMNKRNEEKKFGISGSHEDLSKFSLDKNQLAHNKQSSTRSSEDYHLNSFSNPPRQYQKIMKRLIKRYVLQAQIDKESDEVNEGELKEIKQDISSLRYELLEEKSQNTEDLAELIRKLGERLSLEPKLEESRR
Chain of Short transient receptor potential channel 4 (Mus musculus) (Q9QUQ5 whole entry, looked up): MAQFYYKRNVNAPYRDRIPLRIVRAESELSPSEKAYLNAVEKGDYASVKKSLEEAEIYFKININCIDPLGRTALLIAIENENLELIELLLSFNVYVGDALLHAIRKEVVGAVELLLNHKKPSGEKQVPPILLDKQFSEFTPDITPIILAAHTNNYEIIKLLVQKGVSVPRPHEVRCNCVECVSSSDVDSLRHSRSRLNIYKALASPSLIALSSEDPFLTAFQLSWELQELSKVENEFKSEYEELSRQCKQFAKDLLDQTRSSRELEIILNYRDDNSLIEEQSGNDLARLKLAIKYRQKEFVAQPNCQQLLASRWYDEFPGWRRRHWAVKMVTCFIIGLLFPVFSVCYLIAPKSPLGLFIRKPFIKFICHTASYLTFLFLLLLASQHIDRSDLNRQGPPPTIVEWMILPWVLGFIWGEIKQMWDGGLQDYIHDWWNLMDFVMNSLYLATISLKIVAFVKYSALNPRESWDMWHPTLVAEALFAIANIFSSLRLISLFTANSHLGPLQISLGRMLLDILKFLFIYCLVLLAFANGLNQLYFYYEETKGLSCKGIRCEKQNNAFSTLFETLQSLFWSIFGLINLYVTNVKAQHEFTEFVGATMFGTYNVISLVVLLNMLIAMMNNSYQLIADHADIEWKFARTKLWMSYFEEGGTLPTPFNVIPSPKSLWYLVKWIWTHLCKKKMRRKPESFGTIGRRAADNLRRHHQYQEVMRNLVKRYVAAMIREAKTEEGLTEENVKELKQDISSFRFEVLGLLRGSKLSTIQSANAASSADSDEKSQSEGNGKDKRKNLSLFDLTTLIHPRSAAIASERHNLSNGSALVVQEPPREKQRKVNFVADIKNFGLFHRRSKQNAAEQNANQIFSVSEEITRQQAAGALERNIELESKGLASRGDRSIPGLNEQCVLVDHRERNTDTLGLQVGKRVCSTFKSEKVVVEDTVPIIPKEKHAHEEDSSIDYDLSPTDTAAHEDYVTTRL

Consider `O=C(Nc1ncc(Br)s1)C(Cc1ccccc1)n1cccc1` (stereo not drawn), for which the result in assay [1], in assay [2], in [3], in [5], in assay [6] and in [7] was inactive. Moreover, the result in assay [8], in assay [9], in [10], in assay [11], in assay [12] and in assay [13] was inactive. Further, the result in [14], in [16] and in assay [17] was inactive. Besides, the values for the potentiation in assay [4] and in assay [15] were 26% (active) and 7.42% (active), respectively.
Take `COc1cc(/C=C2/SC(=O)NC2=O)ccc1OCc1ccccc1`: the result in [1], in assay [2], in assay [3], in assay [4], in [5] and in assay [6] was inactive. Moreover, the result in [7], in assay [8], in assay [9], in [10], in assay [11] and in assay [12] was inactive. Besides, the result in [13], in [14], in assay [15], in assay [16] and in assay [17] was inactive.
Take `COC(=O)CSc1nnc(CNS(=O)(=O)c2ccc(Br)cc2)n1C`: the result in [1], in [2], in assay [3], in assay [4], in assay [5] and in assay [6] was inactive. For the same compound, the outcome in assay [7], in [8], in assay [9], in [10], in assay [11] and in assay [12] was inactive. Besides, the result in [13], in [14], in assay [15], in assay [16] and in [17] was inactive.
With `C=CCn1c(=N)n(CC(O)COc2ccccc2OC)c2ccccc21` (stereo not drawn), the result in assay [1], in assay [2], in assay [3], in [4], in assay [5] and in assay [6] was inactive. For the same compound, the outcome in [7], in assay [8], in assay [9], in [10], in [11] and in assay [12] was inactive. The outcome in [13], in [14], in [15], in [16] and in assay [17] was inactive.
On to `O=C(CSc1nnc(-c2ccccc2)o1)c1ccc2c(c1)OCCO2`, for which the result in [1], in assay [2], in assay [3], in assay [4], in [5] and in [6] was inactive. For the same compound, the result in [7], in assay [8], in assay [9], in assay [10], in [11] and in assay [12] was inactive. The outcome in assay [13], in [14], in [15], in [16] and in assay [17] was inactive.
Consider `O=C(N/N=C/c1cc2c(cc1Br)OCO2)c1cc2ccccc2o1`, for which the result in assay [1], in [2], in assay [3], in assay [4], in [6] and in [7] was inactive. Also, the result in [8], in [9], in [10], in assay [11], in assay [12] and in assay [13] was inactive. Also, the outcome in assay [14], in assay [15], in [16] and in [17] was inactive. For the same compound, the inhibition (as a rule, the change of the read-out against control, counted positive when it falls) in [5] is 93% (active).
Turning to `COc1ccccc1CC(=O)N1CCN(S(=O)(=O)c2ccccc2)CC1`, the outcome in assay [1], in assay [2], in assay [3], in assay [5], in assay [6] and in assay [7] was inactive. The outcome in assay [8], in assay [9], in assay [10], in assay [11], in assay [12] and in [13] was inactive. Also, the result in assay [14], in assay [16] and in [17] was inactive. In addition, the potentiation was 24% (active) in [4] and 44.4% (active) in assay [15].
`Cc1ccc2oc(C(=O)N3CCC(O)(c4ccccc4)CC3)c(C)c2c1`: the outcome in [1], in assay [2], in assay [3], in [5], in assay [6] and in [7] was inactive. Further, the outcome in assay [8], in assay [9], in [10], in assay [11], in assay [12] and in [13] was inactive. Moreover, the outcome in [14], in assay [16] and in assay [17] was inactive. Besides, the potentiation was 11% (active) in assay [4] and 27.2% (active) in assay [15].
Consider `O=C(CN1CCCCC1)Nc1ccccc1Oc1ccccc1`, for which the result in [1], in [2], in assay [3], in assay [4], in assay [6] and in assay [7] was inactive. Besides, the result in [8], in assay [9], in assay [11], in assay [12], in assay [13] and in assay [15] was inactive. Further, the result in assay [16] and in assay [17] was inactive. Besides, the figures for the inhibition in [5], in assay [10] and in assay [14] were 92% (active), 33.5% (active) and 31.5% (active), respectively.
